In PubChem BioAssay AID624417 (National Center for Advancing Translational Sciences (NCATS), 2012):
About 6,400 (1.6%) of roughly 410,000 compounds were called active. Where a call stands in place of a potency, no number is given. Roughly 20% stayed inconclusive and do not appear here. The call rests on the fitted dose curve; in most records, active means well fitted inhibition curve with a large enough effect; inconclusive means small, poorly fitted or top-dose-only effect; inactive means no such curve, though single readings can be large or run the other way. The sample as a whole holds a higher share of actives than the screen did. Peptide text beside a SMILES is read from it. * marks the point of attachment. Bz = O=C(c1ccccc1)*

molecular target: Glucagon-like peptide 1 receptor (Homo sapiens) (UniProt P43220); experiment: qHTS of GLP-1 Receptor Inverse Agonists (Inhibition Mode); settings: HEK293 GLP-1R CRE-luciferase, luminescence, 24 h, GLP-1R form is constitutively active; series mostly up to 38.3 µM; further: nearly all actives have a fitted effect of over 55% in size
Method in brief: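 Stable HEK293 clone (constitutively active GLP-1R + cAMP-response luciferase); 200 cells/uL plated, 12 h pre-culture, compound 24 hr, 37 deg C/5% CO2; detection reagent 12 min RT; luminescence.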
Potency means the concentration at half of the fitted maximal effect.

Chain of Glucagon-like peptide 1 receptor (Homo sapiens) (P43220 whole entry, looked up): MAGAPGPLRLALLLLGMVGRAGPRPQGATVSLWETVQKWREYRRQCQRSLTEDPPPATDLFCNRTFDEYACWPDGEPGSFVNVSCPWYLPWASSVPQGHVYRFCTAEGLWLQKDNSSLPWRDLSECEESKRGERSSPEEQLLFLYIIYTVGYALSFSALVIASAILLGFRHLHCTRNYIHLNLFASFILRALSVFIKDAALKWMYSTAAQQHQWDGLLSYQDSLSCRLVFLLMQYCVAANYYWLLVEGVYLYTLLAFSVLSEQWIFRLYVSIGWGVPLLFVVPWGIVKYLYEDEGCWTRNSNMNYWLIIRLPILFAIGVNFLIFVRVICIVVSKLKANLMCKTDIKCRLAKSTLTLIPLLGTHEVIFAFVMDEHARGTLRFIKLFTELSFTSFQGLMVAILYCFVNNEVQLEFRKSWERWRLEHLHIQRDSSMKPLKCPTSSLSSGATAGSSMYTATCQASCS

Row | Compound | Potency | activity change, negative = inhibition
1 | COc1ccc(NC(=O)CCNC(=O)Cn2cnc3sc4c(c3c2=O)CCCC4)cc1OC | inactive | –
2 | CCOCCCNCc1ccc(OCc2ccc(F)cc2)c(OC)c1 | 1.12 µM (active) | –
3 | Cc1cc(C(=O)NNC(=O)c2ccccc2O)c(C)o1 | inactive | –
4 | CCc1ccc(N(CC(=O)NCc2cccnc2)S(=O)(=O)c2ccccc2)cc1 | inactive | –
5 | O=C(N/N=C/c1ccc(OCc2ccccc2)cc1)c1ccc(O)cc1 | 2.82 µM (active) | –
6 | CCc1ccc(Nc2ncc3c(n2)CC(c2ccco2)CC3=O)cc1 (stereo not drawn) | inactive | –
7 | O=C(Nc1ccc2c(c1)OCCO2)C1c2ccccc2OCC(=O)N1Cc1ccccn1 (stereo not drawn) | inactive | –
8 | N#Cc1ccc(Oc2cc(C(F)(F)F)nc(-c3ccccn3)n2)cc1 | inactive | –
9 | O=C(NCc1ccncc1)c1cccc(NS(=O)(=O)c2ccc(F)c(F)c2)c1 | inactive | –
10 | CCOC(=O)[C@]12CCC=C1N(CCC1=CCCCC1)C(=O)[C@H](CC(=O)NCc1ccc(C)o1)C2 | inactive | –
11 | C=CCOc1ccccc1CNn1c(C)n[nH]c1=S | inactive | –
12 | O=C(Nc1ccc(N2CCOCC2)cc1)c1cccc2c(-c3ccc(F)c(F)c3)coc12 | inactive | –
13 | CCC(C)CN1C(=O)CN(S(C)(=O)=O)CC1(C)C(=O)Nc1ccc2c(c1)OCCO2 (stereo not drawn) | inactive | –
14 | c1ccc2c(CCN3CCNC[C@H]3Cc3cccc4ccccc34)cccc2c1 | inactive | –
15 | O=C1OCCOC2CCCc3oc(-c4ccccc4)c1c32 (stereo not drawn) | inactive | –
16 | O=C(NC(Cc1ccccc1)C(=O)N1CCCC1C(=O)O)c1ccccc1 (stereo not drawn) (Bz-Phe-Pro-OH; configuration not given here) | inactive | –
17 | Cn1cnc(S(=O)(=O)N2C[C@@H](O)COC[C@@H]3O[C@H](CC(=O)NC4CCC4)CC[C@H]32)c1 | inactive | –
18 | O=C(NC1CCCC1)C1CCN(C(=O)Nc2cccc(Cl)c2)CC1 | inactive | –
19 | CC1(C(=O)NS(=O)(=O)c2ccc(C#N)cc2)CCN1C(=O)c1ccc(C2CCCCC2)cc1 (stereo not drawn) | inactive | –
20 | O=C(N/N=C/c1ccc(OC(=O)c2ccccc2Cl)cc1)c1ccc(O)cc1 | inactive | –
21 | Cc1cccc(-c2cnc(C(O)c3cc(C)cc(C)c3)[nH]2)c1 (stereo not drawn) | inactive | –

Row | Compound | Potency | activity change, negative = inhibition
22 | COc1cc2[nH]c(=O)n(Cc3ccc(C(=O)NC4CCN(Cc5ccccc5)CC4)cc3)c(=O)c2cc1OC | inactive | –
23 | CCOC(=O)c1cc2cc(OC)ccc2n1C1CCN(C)CC1 | inactive | –
24 | O=C(c1cccs1)N1CCN(Cc2ccc3c(c2)OCO3)CC1 | inactive | –
25 | CCN1C(=O)[C@@H]2[C@@H](c3ccc(-c4ccc(OC)cc4)c(OC)c3)N3CCC[C@@]3(C(=O)OC)[C@@H]2C1=O | inactive | –
26 | COc1ccc(Cl)cc1NC(=O)CN(C)C(=O)c1cn(-c2ccccc2)nc1-c1cccs1 | inactive | –
27 | Cc1nc(SCc2ccc(F)cc2)c([N+](=O)[O-])[nH]1 | inactive | –
28 | CCc1nc2ccc(C(=O)NCCNC(C)=O)cn2c1N(CC)Cc1cccc(Br)c1 | inactive | –
29 | O=C1CCC(C(=O)OCC(=O)Nc2ccc(OC(F)F)cc2)=NN1 | inactive | –
30 | COCCNC(=O)C1(C)CCCN(Cc2cccc(F)c2)C1 (stereo not drawn) | inactive | –
31 | Cc1cc(C(=O)N/N=C\C(Br)=C\c2ccccc2)c(C)o1 | – | 5.04% [at 7.66 µM] (inactive)
32 | Cc1cccc2nc(-c3ccc(Cl)s3)c(Nc3ccc4c(c3)OCCO4)n12 | 10 µM (active) | –
33 | O=C(NCc1ccc(F)cc1)c1cc(C2CCCCN2C(=O)c2ccccn2)on1 (stereo not drawn) | inactive | –
34 | CCOC(=O)[C@]12CCCC=C1N(CCC1=CCCCC1)C(=O)[C@H](CC(=O)N1CCOCC1)C2 | inactive | –
35 | CCc1cccc(NC(=O)CCCN2C(=O)C(c3ccccc3)Oc3cccnc32)c1 (stereo not drawn) | 7.94 µM (active) | –
36 | CCN(CC(=O)Nc1ccc(NC(C)=O)cc1)C(=O)C1CC(=O)N(c2ccc3c(c2)OCCO3)C1 (stereo not drawn) | inactive | –
37 | c1ccc(-c2nnc(N3CCOCC3)c3ccccc23)cc1 | inactive | –
38 | CCCCN(C=O)c1c(CC)nc2c(OCc3ccccc3C(=O)OC)cccn12 | inactive | –
39 | COC(=O)c1ccc2nc(-c3cccc(Br)c3)c(Cc3ccccc3C(F)(F)F)n2c1 | inactive | –
40 | O=NN(CCCl)C(=O)NCCc1cccc[n+]1[O-] | inactive | –
41 | CCOc1ccc(NC(=O)c2nc(SCC)ncc2Cl)cc1 | inactive | –
42 | COc1ccccc1N1CCC(N2CCN(CC(C)(C)C)C(CCO)C2)CC1 (stereo not drawn) | inactive | –

Row | Compound | Potency | activity change, negative = inhibition
43 | Cc1ccccc1CNC(=O)c1ccc(NC(=O)N2CCCCc3ccccc32)cc1 | inactive | –
44 | CCC1CCCCN1CCCNC(=O)C1CCC(Cn2c(=O)[nH]c3ccccc3c2=O)CC1 (stereo not drawn) | inactive | –
45 | COc1cccc(-c2cccc(NC(=O)C3CCN(C4CCC4)CC3)c2)c1 | inactive | –
46 | CN(C)C(=O)c1cccc(-c2cnc3c(NC=O)cc(-c4ccc(C(=O)N5CCOCC5)cc4)cn23)c1 | inactive | –
47 | COc1ccc(CN2C(=O)C(CC(=O)NCc3cccc4ccccc34)CC(C(=O)N3CCOCC3)=C2C)cc1 (stereo not drawn) | inactive | –
48 | COc1cccc(CN2CCC(C(=O)NC(c3ccc4c(c3)OCO4)c3ccccn3)CC2)c1 (stereo not drawn) | inactive | –
49 | O=C1[C@H]2[C@@H](c3ccc(C(F)(F)F)cc3)N[C@]3(CCCN(Cc4ccc(Br)cc4)C3=O)[C@H]2C(=O)N1Cc1ccccc1 | 2.82 µM (active) | –
50 | CCC1=Nc2cc(C(=O)NCCCN3CCOCC3)ccc2Sc2ccc(Br)cc21 | 11.2 µM (active) | –
51 | Cc1c(NC(=O)CSc2cccc3cccnc23)c(=O)n(-c2ccccc2)n1C | 5.62 µM (active) | –
52 | CCOc1ccc(NC(=O)CSc2c3c(nc4ccccc24)CCCC3)cc1 | inactive | –
53 | Cc1oc2c(F)c(F)c(F)c(F)c2c1S(=O)(=O)Nc1cccc(C(F)(F)F)c1 | 3.98 µM (active) | –
54 | COc1ccc(NC(=O)CSc2nnnn2-c2cccc(OC)c2)cc1 | inactive | –
55 | CC1CN(Cc2ccccc2)C(=S)NC1=O (stereo not drawn) | inactive | –
56 | Cc1cccc(C)c1-n1nnnc1C1(C)CCC(=O)N1CCOc1ccccc1 (stereo not drawn) | inactive | –
57 | O=C(NCc1ccc2c(c1)CCN2C(=O)c1ccccc1)Nc1cc(F)ccc1F | 10 µM (active) | –
58 | CCOC(=O)CSc1nc(N2CCOCC2)c2c(c1C#N)CC(C(C)C)OC2 (stereo not drawn) | 2.24 µM (active) | –
59 | Fc1cccc(Cc2noc(CN3CCN(c4cnccn4)CC3)n2)c1 | inactive | –
60 | CN(Cc1ccccc1)C(=O)COC(=O)c1ccccc1Nc1ccccc1 | 12.6 µM (active) | –
61 | COC(=O)[C@]12CCCCC=C1N(Cc1ccco1)C(=O)[C@H](CC(=O)NCC1CCCCC1)C2 | inactive | –
62 | CSC(=S)N/N=C/c1c[nH]c2ccccc12 | 3.16 µM (active) | –
63 | Cc1ccc(-c2noc(CCC(=O)Nc3ccccc3N3CCN(C)CC3)n2)cc1 | 11.2 µM (active) | –
